Experimental data: PubChem BioAssay AID833 (The Scripps Research Institute Molecular Screening Center, 2007)
Screen size: about 16,000 compounds; about 80 (0.5%) were called active. No stated cut-off is given here; in the data, active means activation above about 15%; inactive means the rest. Shown is part of a subset that was picked to be rich in actives.

biological target: Galanin receptor type 2 (Rattus norvegicus) (UniProt O08726); test: activates the rat galanin receptor 2 (AID 833); settings: cell-based GALR2 agonist screen; at 10 µM; hits give high values
Sequence (O08726 whole entry, looked up): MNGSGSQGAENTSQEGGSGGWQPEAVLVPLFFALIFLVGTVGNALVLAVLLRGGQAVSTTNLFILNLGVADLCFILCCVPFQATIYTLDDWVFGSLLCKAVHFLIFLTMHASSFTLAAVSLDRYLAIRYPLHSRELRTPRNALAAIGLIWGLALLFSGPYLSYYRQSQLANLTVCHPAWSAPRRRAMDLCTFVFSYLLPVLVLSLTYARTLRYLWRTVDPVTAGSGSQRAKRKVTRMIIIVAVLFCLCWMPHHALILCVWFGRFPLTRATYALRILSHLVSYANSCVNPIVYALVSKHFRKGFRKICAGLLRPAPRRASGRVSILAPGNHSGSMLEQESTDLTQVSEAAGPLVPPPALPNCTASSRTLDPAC

activation, inactive:
Cc1oc(-c2ccc(Cl)cc2)cc1C(=O)O/N=C(\N)Cc1nc2cccnc2n1C1CC1 -4.62%
O=S(=O)(CCSc1ccc(C(F)(F)F)cn1)CCSc1ccc(C(F)(F)F)cn1 -4.73%
CCOC(=O)NC(=S)NC12CC3CC(CC(C3)C1)C2 -2.11%
c1ccc2c(c1)NC(C1Nc3ccccc3O1)O2 (centres undefined) -4.99%
Cc1onc(C(=O)NN)c1-c1csc(COc2ccccc2)n1 -4.77%
O=S(=O)(Cc1nnc(-c2cc(Cl)cc(Cl)c2)o1)c1ccc(Cl)cc1 -1.76%
COc1cccc2c1c(NS(=O)(=O)c1cn(C)cn1)nn2C -5.19%
COC(=O)/C(=C/c1ccccc1)c1ccccc1 -1.48%
Cc1ccc(SCC(=O)Nc2ccc(F)cc2F)cc1 -5.06%
CCOC(=O)c1c(NC(=S)NC)sc2c1CCCC2 -0.11%
CCOC(=O)/C=C(/Nc1ccccc1SC)c1ccccc1 -8.09%
Cn1cccc1-c1n[nH]c(=S)n1-c1ccc(Cl)cc1Cl -4.04%
CN(C)c1ccc(/C=C(\C#N)S(C)(=O)=O)c(Cl)c1 -4.37%
Cc1c(NC(=S)Nc2ccccc2)c(=O)n(-c2ccccc2)n1C -1.67%
CCOC(=O)CCC(=O)OC(C(=O)c1ccccc1)c1ccccc1 (centres undefined) -6.88%
Cc1ccc(NC(=O)c2ccccc2NC(=O)c2ccccc2)cc1 -2.58%
N/C(=N\O)c1ccc2nonc2c1 -8.97%
O=C(Nn1cnnc1)c1ccc([N+](=O)[O-])cc1 -2.79%
O=C1C=C(SCC(=O)c2ccccc2)SC(c2ccc(Cl)cc2)C1 (centres undefined) 6.17%
CN(C)/C=C/C(=O)c1cc(C(C)(C)C)cc(C(C)(C)C)c1O -4.8%
Cc1cc(S(=O)(=O)O/N=C(\N)c2snnc2C)cc(C)c1F -5.04%
Cc1nn2c(=O)c3c4c(sc3nc2[nH]c1=O)CCCC4 0.66%
O=C(Nc1cccnc1Oc1ncnc2cc(Cl)ccc12)c1ccc(F)cc1 -3.54%
O=C(NCc1cccnc1)Nc1cccc(NC(=O)NCc2cccnc2)c1F -10%
Cc1c(CC(=O)Oc2ccc([N+](=O)[O-])cc2)sc2ccc(Cl)cc12 -2.58%
O=C1C2C3C=CC(O3)C2C(=O)N1OCc1ccc(OC(F)(F)F)cc1 (centres undefined) -2.8%
Cc1oc(C(C)(C)C)cc1C(=O)NC1Cc2ccccc2C1 -2.8%
CCOC(=O)Cn1cc(Cl)ccc1=O -2.49%
O=C1NCCN1CCNS(=O)(=O)c1cc(Cl)sc1Cl -5.62%
CCOC(=O)c1c(NS(=O)(=O)c2cccc3nsnc23)sc(C)c1C -6.04%
C#CC(C)(CC)OCC(O)CS(=O)(=O)O (centres undefined) -5.43%
CC(C)(C)c1ccc(C(=O)CC(N)=O)cc1 -7.09%
CCOC(=O)c1cc(Sc2ccccc2N)cc(C(=O)OCC)n1 -3.83%
O=C(NCCO)NCCSc1ccc(F)cc1 -4.7%
CC(C)[C@H]1COC(c2cccc(C3=N[C@@H](C(C)C)CO3)n2)=N1 -5.78%
CC(C)(C)NC(=O)[C@@H]1C[C@@H]2CCCC[C@@H]2CN1C(=O)c1ccno1 -7.29%
CC(C)S(=O)(=O)c1cscc1N/C=C(/C#N)C(=O)c1cccs1 -2.65%
Cc1ccc(S(C)(=O)=NC(=O)NS(=O)(=O)Oc2ccc(Cl)cc2Cl)cc1 (centres undefined) -1.36%
O=C(NC(=O)c1ccno1)Nc1ccccc1Cl -3.51%
O=C1C=C(c2ccccc2)CN(C2CCCCC2)C1=O -2.8%
Cn1cc(Br)c(-c2ccc(NC(=O)Nc3ccc(Cl)cc3)cc2)n1 -8.08%
Cn1nnnc1SCC(=O)Nc1ccc(OC(F)(F)F)cc1 -4.06%
O=C(Cc1cc(F)cc(F)c1)n1nccc1-c1cccs1 -4.48%
O=c1[nH]c2ccccc2s1 -3.62%
N/C(=N\OC(=O)c1ccc(Cl)cc1)c1cccc(CS(=O)(=O)c2ccccn2)c1 -8.52%
N#CC(c1cc2ccccc2cn1)c1ccc2c(c1[N+](=O)[O-])C(=O)c1ccccc1C2=O (centres undefined) -8.33%
COC(=O)c1ccc2snnc2c1 -2.44%
Cc1onc(-c2ccccc2)c1C(=O)Nc1ccc(/C(C#N)=C/c2ccccn2)cc1 -2.22%
CSc1n[nH]c(=O)n1-c1cccc(C(F)(F)F)c1 -7.62%
O=c1c(-c2nc(-c3ccc(C(F)(F)F)cc3)no2)cnc2n1CCS2 -4.47%
CCCN(CCC)S(=O)(=O)c1ccc(C(=O)N2CC3CCC(CC3)C2)cc1 -5.35%
Cc1nc(-c2ncc(-c3ccccc3)o2)c(C(F)(F)F)o1 -5.66%
COC(=O)c1ccc(/C=C2\C(=O)Nc3ccccc32)n1-c1ccc(F)cc1 2.14%
COC(=O)c1c(C(=O)OC)c2n(c1C)CCS2 -6.88%
CCCCNc1nc(N)ns1 -3.61%
CCOC(=O)C(=CNc1nc(-c2ccc(Cl)cc2)cs1)C(=O)OCC -6.21%
NS(=O)(=O)c1cc(C(F)(F)F)cc(C(F)(F)F)c1 -4.46%
c1ccc(CN2CCN(Cn3nnc4ccccc43)CC2)cc1 -4.65%
Cc1onc(-c2ccccc2Cl)c1NC(=O)N1c2ccc(F)cc2CCC1C (centres undefined) -4.64%
Fc1cccc(Cl)c1CSc1nccn1-c1cccnc1 -3.88%
COc1ccc(OC)c(CNC(=O)Cc2cccs2)c1 -4.76%
CCOC(=O)c1ccc(NC)c(N)c1 -7.18%
Cc1cc(CNC(=O)c2cc(C)n(C)n2)no1 4.72%
O=C(Nc1ccc(OC(F)F)cc1)Nc1coc(-c2ccccc2)c1 -4.63%
Cc1nnsc1-c1nnc(SCC(=O)c2ccc3c(c2)OCO3)n1C1CC1 -3.99%
N/C(=N\OC(=O)c1ccc([N+](=O)[O-])o1)c1ccc(OCc2ccc(Cl)cc2)c(Cl)c1 -4.76%
COC(=O)C1=C(c2ccccc2)C(c2ccccc2)=C(C(=O)OC)C1=O -1.25%
Cc1cc(-c2nc(C(=O)NN3CCCCC3)cs2)no1 -7.49%
O=C(Cn1nnc(N2CCOCC2)n1)N/N=C/c1ccc(-c2cccc([N+](=O)[O-])c2)o1 -7.32%
COC(=O)c1sc(S(C)=O)c(-c2ccon2)c1C (centres undefined) -6.07%
Clc1ccc(C=NCc2cccnc2)c(Cl)c1 -5.42%
C=C(C)c1cccc(C(C)(C)NC(=O)CC(C)=O)c1 -4.52%
N#Cc1ccc(N2CCSCC2)cc1[N+](=O)[O-] -4.09%
CO/N=C1\C(=O)N(C)c2ccccc21 -3.65%
O=C(Nc1ccccc1N1CCOCC1)NC1CCN(C(=O)OCc2ccccc2)CC1 -4.03%
CSc1nsc(SC)c1C(=O)NC(=O)NNc1ccc(F)c(Cl)c1 -2.68%
COc1ccc(/C=N/N2CCC(=O)Nc3ccccc32)c(OC)c1 -4.04%
COc1ccc(C2CC(c3cccs3)=Nc3ccccc3S2)c(Cl)c1OC (centres undefined) -10.3%
Cc1cc(Cl)ccc1NC(=S)NNC(=S)Nc1ccc(F)cc1 -1.79%
Cc1ccc(S(=O)(=O)NNC(=O)c2ccccc2N)cc1 -6.6%
c1csc(-c2ccc(-c3ccon3)s2)c1 -4.74%
COC(=O)c1sccc1NC(=S)Nc1ccc(C)cc1 -4.74%
COc1ccc(CCNC(=O)c2ccccc2-c2ccccc2C(=O)O)cc1OC -7.28%
N#Cc1sccc1Br -7.39%
COc1ccc(C(=O)NNC(=O)c2c(OC)cc(C(F)(F)F)cc2C(F)(F)F)cc1 -1.51%
N/C(=N\OCc1noc(-c2ccsc2)n1)c1ccc(C(F)(F)F)cc1 -8%
CS(=O)(=O)Nc1ccc(/C(N)=N/OC(=O)c2cccs2)cc1 -5.51%
Cc1cc(C)nc(N/C=C(\C#N)S(=O)(=O)c2ccc(Cl)cc2)n1 -7.71%
CNC(=S)Nc1cscc1S(=O)(=O)c1ccc(Cl)cc1 -6.95%
CNC(=S)NNC(=O)CSc1cccs1 -6.57%
FC(F)(F)c1csc(N/N=C/c2ccccc2Cl)n1 -13.1%
c1ccc2c(-c3csc(-c4ccc5c(c4)OCCO5)n3)csc2c1 -9.38%
O=C(c1cnn(-c2ccc(Cl)cc2)n1)c1cccs1 -6.45%
Cc1noc(C)c1C(=O)Oc1cccc2cccnc12 3.32%
N/C(CC(=O)Nc1ccc(F)c(Cl)c1)=N\O -6.66%
O=C(Oc1ccc(Cl)cc1)c1snnc1-c1ccccc1 -5.24%
O=S(=O)(c1ccc(Cl)c(Cl)c1)N1CCc2c([nH]c3ccccc23)C1C(F)(F)F (centres undefined) -11.8%
CNC(=S)NNC(=O)c1cc(C)on1 -5.05%
CCOc1ccc(C(N)=O)c(SCC(=O)O)c1 -10.1%
FC(F)(F)c1cccc(NC(=S)NNc2nccc(C(F)(F)F)n2)c1 -8.08%
Cn1c(SCC(=O)c2ccc(Cl)cc2)nnc1-c1cnccc1C(F)(F)F -8.49%

activation, active:
O=c1oc2c3ccccc3c3oc(=O)sc3c2s1 16.7%
O=C(CN1C(=O)/C(=C/c2ccccc2Cl)N=C1c1ccccc1)c1ccccc1 15.2%
N#Cc1ccc(-c2csc(COc3ccccc3Cl)n2)cc1 34%
